Only a sample is shown.
ATXN viability = cell viability loss in ATXN counter-screen | Potency, µM (highest dose often 56.7 µM), most hits filed as cytotoxic | AID 651635 | 400,000 compounds, 0.49% hits | S2 cells (HEK-293 line with an ATXN2-luciferase reporter) viability, CellTiter-Fluor protease fluorescence, 24 h; note: potency is the fitted concentration of half-maximal effect; nearly all actives have a fitted effect of over 40% in size
DRD3 antagonist = D3 dopamine receptor (human) antagonism; P35462; D3R cells, DiscoveRx beta-arrestin luminescence, antagonist mode; stronger effect = lower value; max response, negative = inhibition, %; 360,000 compounds, 2.5% hits; AID 652054; in the data active = max response below about -50%; inconclusive = no clear call, values can overlap the other calls; note: % is set by controls: 0 for no effect and ±100 for the full control effect
Target sequence (P35462 whole entry, looked up): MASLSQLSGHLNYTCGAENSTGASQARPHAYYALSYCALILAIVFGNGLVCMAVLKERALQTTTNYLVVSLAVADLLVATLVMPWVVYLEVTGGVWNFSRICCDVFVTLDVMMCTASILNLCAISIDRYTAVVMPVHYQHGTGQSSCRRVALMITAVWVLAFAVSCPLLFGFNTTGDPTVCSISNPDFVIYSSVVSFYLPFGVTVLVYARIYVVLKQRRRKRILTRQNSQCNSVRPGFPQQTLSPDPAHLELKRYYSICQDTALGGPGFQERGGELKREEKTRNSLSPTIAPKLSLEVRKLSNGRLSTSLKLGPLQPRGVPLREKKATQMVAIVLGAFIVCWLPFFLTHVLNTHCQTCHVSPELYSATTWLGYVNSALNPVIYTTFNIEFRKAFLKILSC
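Cells expressing the human receptor were seeded at 1500 cells/well, incubated overnight at 37 degrees C in 5% CO2, then exposed to library compounds with dopamine controls for 90 minutes at 37 degrees C before luminescent detection.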
ATXN2 expr inh = ATXN2 expression inhibition | HEK-293 ATXN2-luciferase reporter, luminescence, 24 h | Potency, µM (doses to about 57 µM), inactives show top-dose activity change, negative = inhibition, actives largely listed as inhibitors | 360,000 compounds, 0.72% hits | AID 1745845; note: potency is the fitted concentration of half-maximal effect; % is set by controls: 0 for no effect and ±100 for the full control effect; nearly all actives have a fitted effect of over 55% in size
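ATXN2-luciferase reporter cells (luciferase flanked by upstream and downstream ATXN2 gene portions) were treated 24 h at 37 °C with compounds at up to 57 uM. SteadyGlo luminescence gave expression; GF-AFC fluorescence gave viability.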
DRD3 agonist = agonists of human D3 dopamine receptor; 410,000 compounds, 0.58% hits; D3R DiscoveRx beta-arrestin cells, luminescence, 90 min; max activation, %; P35462; in the data active = max activation above about 30%; note: 0% is about no effect
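Agonist mode: compounds and dopamine controls were applied to plated cells for 90 min at 37 degrees C after an overnight attachment at 1500 cells/well. Luminescent read-out followed 30 - 60 minutes at room temperature with DiscoveRx detection reagent.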
HepG2 tox = HepG2 cytotoxicity, counter-screen for TGF-b inhibitors; HepG2 CAGA-GFP viability, ATP luminescence, 18 h; Potency, µM (highest dose often 46.1 µM), for inactives: at the top dose activity change, negative = cytotoxicity, usual class: cytotoxic; 410,000 compounds, 0.76% hits; note: potency is the fitted concentration of half-maximal effect
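HepG2 CAGA-GFP cells (1000/well, DMEM with 1% FBS) received compound, then TGF-beta at 500 pg/mL final, and were incubated 18 hours at 37 degrees C. Viability was read by CellTiter-Glo luminescence. Media-only wells were set as complete cell-killing and DMSO as no toxicity.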
TGFb inhibitor = inhibitors of TGF-b signaling | HepG2 CAGA-GFP TGF-b/SMAD3 reporter, GFP fluorescence, 18 h; TGF-beta stimulated, 500 pg/mL final | Potency, µM (highest dose often 46.1 µM), without a hit: at the highest dose activity, negative = inhibition, hits mostly inhibitors | 410,000 compounds, 1.2% hits | AID 588855; note: potency is the fitted concentration of half-maximal effect; % is set by controls: 0 for no effect and ±100 for the full control effect; nearly all actives have a fitted effect of over 65% in size
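TGF-beta reporter screen: HEPG2 CAGA-GFP, 1% FBS, 500 pg/mL TGF-beta final, 18 h; per-cell GFP summed per well; curves fitted and categorized by class.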
EBOV S4 ratio = blocks Ebola virus entry, screen 4 ratio readout; shares compounds with ATXN2 expr inh; Ebola pseudovirus entry assay, ratio channel; AC50, µM; 170 compounds, 79% hits; AID 1117308; calls by dose curve
EBOV entry S4 bl = blocks Ebola virus entry, screen 4 blue channel readout; shares compounds with ATXN2 expr inh; Ebola virus entry assay, blue channel fluorescence ratio; Channel: blue; calls only; 170 tested, under 10 active; call rule not given here
EBOV S4 green = Ebola virus entry blockers, screen 4 green channel. shares compounds with ATXN2 expr inh. Ebola virus entry reporter assay, green fluorescence channel; Channel: green. calls only. 170 tested, under 10 active; call rule not given here
Numbers without * were called inactive; i = inactive; ? = inconclusive; . = no result given; [ ] = remark or other dose. Unless noted, calls come from the whole dose curve; as a rule, active = well fitted curve in the direction sought with a large enough effect; inconclusive = small, poorly fitted or top-dose-only effect, or another doubt; inactive = no such curve, though single readings can be large; an effect the other way counts as inactive or inconclusive.

SMILES | ATXN viability | DRD3 antagonist | ATXN2 expr inh | DRD3 agonist | HepG2 tox | TGFb inhibitor | others
Cc1ccc(-c2cc(-c3ccc(C)cc3)[n+](-c3ccc(C(=O)[O-])cc3)c(-c3ccc(C)cc3)c2)cc1 | i | 7 | 0% | -16 | -28% | -13%
C=CC[C@@H](CC(=O)N(CCO)Cc1ccccc1)C(=O)NC[C@H](OC(=O)[C@@H](CC=C)CC(=O)OC(C)(C)C)c1ccccc1 | ? | 18 | ? | 1 | -10% | ?
Cc1ccc(OP(=O)(NC(C)c2ccccc2)Oc2ccc(C)cc2)cc1 (stereo not given) | ? | 14 | -21% | 4 | -39% | ?
CCOC(=O)CN1C(=O)N[C@@H](c2cccc(C(F)(F)F)c2)C(C(C)=O)=C1C | i | 2 | 5% | 9 | 5% | ?
COC(=O)C(C)Oc1ccc(Cc2ncc(C(F)(F)F)cc2Cl)cc1 (stereo not given) | ? | 1 | . | -3 | -3% | 17%
CCCNC(=O)c1cc2c(c(-c3cccc(-c4cc5ccccc5o4)c3)n1)[C@H](CCO)N(C(=O)NC(C)C)C2 | ? | 17 | ? | -6 | . | .
CC(=O)OCC1=C(C(=O)O)N2C(=O)[C@@H](N)[C@H]2SC1 | i | . | 0%[25.6 µM] | -11 | . | .
COP(=S)(OC)Oc1ccc(S(N)(=O)=O)cc1 | i | . | 16% | 4 | . | .
C#Cc1cccc(Nc2ncnc3cc(OCCOC)c(OCCOC)cc23)c1 | ? | . | ? | -8 | . | . | EBOV S4 ratio=i;EBOV entry S4 bl=i;EBOV S4 green=i
CN1CCc2cc3c(c4c2C1Cc1ccccc1-4)OCO3 (stereo not given) | i | -10 | -30% | -17 | -32% | ?
CC(NCc1cccc(Cl)c1Cl)C(O)c1ccccc1 (stereo not given) | i | -29 | ? | -35 | 28% | ?
CCc1ccc(C2CCNCC2)cc1 | i | . | -16% | . | . | .
CN1CCCN(C(=O)COc2ccccc2)CC1 | i | 4 | 8% | 4 | 12% | -1%
CC(N[C@H]1C[C@H]1c1ccccc1)c1ccc2c(c1)OCCO2 (stereo not given in full) | . | . | 9% | . | . | .
CC(=O)c1cccc(NC(=O)CSc2ncc3c(n2)-c2cc(Cl)ccc2N(Cc2ccccc2)S3(=O)=O)c1 | i | . | 9% | -6 | -6% | ?
CC(C)NCC(O)c1ccc([N+](=O)[O-])cc1 (stereo not given) | i | . | -2% | -10 | . | .
Fc1ccc(CNCCc2ccc3c(c2)OCO3)cc1 | . | -23 | . | -5 | -33% | -7%
CC[C@H](C)[C@H]1O[C@]2(C=C[C@@H]1C)C[C@@H]1C[C@@H](C/C=C(\C)[C@@H](O[C@H]3C[C@H](OC)[C@@H](O[C@H]4C[C@H](OC)[C@@H](O)[C@H](C)O4)[C@H](C)O3)[C@@H](C)/C=C/C=C3\CO[C@@H]4[C@H](O)C(C)=C[C@@H](C(=O)O1)[C@]34O)O2 | . | . | . | 0 | . | .
COc1ccc(OC)c(-n2c(O)c(C=NCc3ccc4c(c3)OCO4)c(=O)[nH]c2=O)c1 | i | 20 | 0% | 4 | -14% | 3%
Cc1ccc(Cl)cc1N1CCN(C(=O)C2CCN(Cc3nc(-c4ccc(Cl)cc4)oc3C)CC2)CC1 | i | . | -7% | -4 | -13% | ?
CCCNc1nc(-c2cc(C(=O)Nc3ccccc3)on2)cc(C(C)C)n1 | i | 4 | -17% | 7 | -26% | ?
